RGS8-Gao: RGS8-Galphao binding modulators, primary screen, biochemical, multiplexed bead flow cytometry. hit rate 0.34% among 220,000. actives lie on both sides. Guanine nucleotide-binding protein G(o) subunit alpha (Homo sapiens), P09471. response (percent of control binding), % at 10 µM; in the data active means response below about 60% or above about 140%; inactive means in between;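 further: Galphao activated as the GDP aluminium fluoride complex binding bead-coupled RGS8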
Target sequence (P09471 whole entry, looked up): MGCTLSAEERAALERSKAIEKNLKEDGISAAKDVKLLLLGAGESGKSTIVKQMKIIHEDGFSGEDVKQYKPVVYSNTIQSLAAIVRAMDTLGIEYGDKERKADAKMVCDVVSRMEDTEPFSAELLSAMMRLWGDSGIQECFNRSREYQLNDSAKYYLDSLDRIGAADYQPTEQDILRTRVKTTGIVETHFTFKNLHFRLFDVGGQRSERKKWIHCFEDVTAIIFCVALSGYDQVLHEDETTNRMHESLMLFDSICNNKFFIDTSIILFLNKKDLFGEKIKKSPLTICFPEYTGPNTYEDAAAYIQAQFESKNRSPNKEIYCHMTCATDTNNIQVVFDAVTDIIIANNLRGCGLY
GSH fluor: compound fluorescence on glutathione beads, profiling panel, artefact control, biophysical, 488/530 nm, flow cytometry; GSH beads flow cytometry, compound fluorescence 488/530 nm; stronger effect = higher value; fluorescence (KMESF) at 10 µM; hit rate 0.25% among 190,000; AID 1776, 2009; in the data active means fluorescence above about 89;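 further: glutathione beads carrying GST-tagged Bcl family fusion proteins plus one bare bead set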
RGS16-Gao HTS: modulators of RGS16 binding to Galphao, primary screen, biochemical, human proteins, multiplexed bead flow cytometry; hit rate 0.38% among 220,000; bead-based flow cytometry RGS16-Galphao binding, fluorescence; actives lie on both sides; binding response (% of control), % at 10 µM; call rule not given here;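 further: Galphao activated by GDP with aluminum fluoride before binding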
Target sequence (O15492 whole entry, looked up): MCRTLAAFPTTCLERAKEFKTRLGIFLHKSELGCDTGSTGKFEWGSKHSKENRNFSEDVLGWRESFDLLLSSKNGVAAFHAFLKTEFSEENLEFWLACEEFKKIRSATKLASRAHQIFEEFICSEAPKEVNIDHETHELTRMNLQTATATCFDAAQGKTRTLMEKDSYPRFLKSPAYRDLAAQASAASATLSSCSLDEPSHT
Target sequence (P09471 whole entry, looked up): as the sequence (P09471 whole entry, looked up) above
RGS7-Gao reg: RGS7-Galphao binding modulators, primary screen, biochemical, multiplexed bead flow cytometry; binding response (% of control), % at 10 µM; actives lie on both sides; Guanine nucleotide-binding protein G(o) subunit alpha (Homo sapiens), P09471; hit rate 0.35% among 220,000; AID 1439, 2008; in the data active means binding response below about 49% or above about 150%; inconclusive means no clear call, values can overlap the other calls; inactive means in between;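 further: fluorescent Galphao held in activated GDP-AlF4 state binding bead-coupled RGS7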
RGS4-Gao reg: modulators of RGS4 binding to Galphao, primary screen, biochemical, multiplexed bead flow cytometry | actives lie on both sides | binding response (% of control), % at 10 µM | hit rate 0.33% among 220,000 | AID 1415, 2008; in the data active means binding response below about 49% or above about 150%; inactive means in between;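 further: fluorescent Galphao activated with aluminum fluoride binding bead-coupled RGS4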
Avidin bead fluor: green autofluorescence of compounds with avidin beads – biophysical, 488/530 nm, flow cytometry, artefact control, profiling panel; hit rate 0.38% among 220,000; AID 1775, 2009; compound fluorescence 488/530 nm; stronger effect = higher value; fluorescence (KMESF) at 10 µM; in the data active means fluorescence above about 47
Each line names hits and unclear results; the compound was inactive in the other large screens; [ ] = another dose, or the depositor's remark. Shown are actives, neighbours in structure and some others; about 1.2% of the full set was active somewhere.

CC(=O)N1C(C)(C)CC(=NOS(=O)(=O)c2ccccc2)CC1(C)C	none
CCCCNC(=O)COC(=O)CCC(=O)c1ccc(F)cc1	GSH fluor 266
O=C(NCCN1CCN(Cc2ccccc2)CC1)C1c2ccccc2C(=O)N2CCc3ccccc3C12 (centres undefined)	Avidin bead fluor 112
O=C(c1cccc(F)c1)N1CCC(N2CCCCCC2)CC1	none
CCOC(=O)c1ccc2c(c1)nc(SCC(=O)c1ccco1)n2CC	GSH fluor 255
CC1(C)CC(=O)C(=C2SCCCS2)C(=O)C1	GSH fluor 156
CC(C)N(C)NC(=S)Nc1ccccc1	GSH fluor 332
CCC(=O)N1CCc2cc(Br)cc(S(=O)(=O)NCc3ccco3)c21	none
COCCOc1ccc(C(F)(F)F)cc1NC(=O)c1ccc(C)cc1	Avidin bead fluor 59
CCOC(=O)CCCc1c[nH]c2ccccc12	none
COc1ccc(-c2c(C#N)c(C)nc3c2C(=O)c2ccccc2-3)cc1	none
O=C(Nc1ccc2oc(=O)ccc2c1)c1ccc(-c2cccc([N+](=O)[O-])c2)o1	RGS7-Gao reg inconclusive, Avidin bead fluor 65 (no result: GSH fluor)
COC(OC)c1ccnc(-c2ccc(OC(=O)c3ccccc3)cc2)n1	RGS7-Gao reg inconclusive
Cc1cccc(C)c1NC(=O)CSc1nc(-c2ccco2)cc(C(F)(F)F)n1	Avidin bead fluor 67
CCC(CC)NC(=O)COC(=O)c1cccc(C)c1O	GSH fluor 262
Cc1ccc(-c2nn(CC(=O)NCc3cc(-c4nn(C)c(=O)c5ccccc45)ccc3C)c(=O)c3ccccc23)cc1	RGS8-Gao 209.2[activator], RGS7-Gao reg active[activator], RGS4-Gao reg active[activator], Avidin bead fluor 487
CCOc1c(OC(C)=O)ccc(/C=C2\N=C(SCC)SC2=O)c1[N+](=O)[O-]	Avidin bead fluor 78
CCc1ccccc1N1CC23C=CC(O2)C(C(=O)OCC(C)C)C3C1=O (centres undefined)	Avidin bead fluor 56
Cc1cccc(N2C(=O)CS/C2=N\NC(=O)c2ccc(Br)cc2)c1C	none
Cc1cc(C(=O)NC2CCCc3ccccc32)no1 (centres undefined)	Avidin bead fluor 47
O=C(Cn1nnc(-c2ccc(Cl)cc2)n1)NCc1ccco1	none
CN(C)NC(=S)NC1(C)CCS(=O)(=O)C1 (centres undefined)	RGS7-Gao reg inconclusive (no result: GSH fluor)
CCOC(=O)C1CCN(c2nc3ccccc3n2CC(=O)c2ccccc2)CC1	none
Cc1ccccc1N/C(SCc1ccc(Cl)cc1)=C(/C#N)C(=O)NCc1ccco1	Avidin bead fluor 115
COc1cc(C(=O)NNc2nc3cc4c(cc3s2)OCO4)cc(OC)c1OC	RGS4-Gao reg 161[activator]
CC(=O)Nc1cccc(NS(=O)(=O)c2ccccc2[N+](=O)[O-])c1	none
CCCC(=O)Nc1ccc2oc(-c3ccc(OC)c(Br)c3)nc2c1	Avidin bead fluor 54
O=C(c1ccc(F)cc1)C(CCCCCC(CN1CCOCC1)C(=O)c1ccc(F)cc1)CN1CCOCC1 (centres undefined)	Avidin bead fluor 185
O=C(CSc1nc2ccccc2o1)N1CCCC1	GSH fluor 260
O=C(CN1CCOCC1)N1CCN(S(=O)(=O)c2ccccc2)C1c1ccccc1 (centres undefined)	Avidin bead fluor 59
O=C(CSc1nnc(-c2ccc(S(=O)(=O)N3CCCC3)cc2)o1)NCc1ccccc1	GSH fluor 113
O=C1NCCN(Cc2cccc(Oc3ccccc3)c2)C1CC(=O)N1CCCO1 (centres undefined)	none
O=S(=O)(NCC(Nc1ccc(Cl)cc1)c1ccccc1)c1ccccc1 (centres undefined)	none
COc1ccc(N2CCN(CC(=O)NCc3ccccc3)CC2)cc1	none
Cc1nn(CC#N)c(=O)n1-c1ccccc1	GSH fluor 262
C=CCCC(=O)Nc1nc(C)c(-c2csc(Nc3cc(OC)ccc3OC)n2)s1	none
CCOC(=O)c1ccccc1NC(=O)CSc1nc2c(c(=O)n(C)c(=O)n2C)n1C	none
CS(=O)(=O)c1ccc2nc(NC(=O)c3cc(-c4ccccc4)nn3-c3ccccc3)sc2c1	none
O=C(c1cccc(F)c1)N1CCN(C2CCCCC2)CC1	GSH fluor 269
FC(F)(F)c1ccc(-n2ccnc2)nc1	GSH fluor 265
O=C(c1ccc(COc2ccccc2Br)o1)N1N=C(C(F)F)CC1(O)C(F)F (centres undefined)	none
CCCCCCNC1=NCCS1	none
C=C1CCN([C@@H](C)C(=O)NCc2ccc(Cl)cc2)S(=O)(=O)c2ccccc21	RGS7-Gao reg inconclusive (no result: GSH fluor)
N#C/C(=C/c1ccc(N2CCCCC2)o1)C(=O)Nc1ccc(Cl)cc1	Avidin bead fluor 56
CCOc1ccc(C(CCc2ccccc2)NC(=O)c2ccccc2OC)cc1OCC (centres undefined)	Avidin bead fluor 51
Cc1nnc(SCC(=O)NCC2CCCO2)n1-c1ccccc1 (centres undefined)	GSH fluor 273
CC(=O)Nc1nonc1-c1nc2ccccc2n1CCC#N	none
O=C(O)CCNc1cc2ccccc2cc1C(=O)O	GSH fluor 255
Cc1ccc(OCc2nnc(SCCN3CCOCC3)n2C)cc1	none
N#C/C(=C\c1c[nH]c2ccccc12)C(=O)NCC1CCCO1 (centres undefined)	none
c1ccc(Nc2c(-c3ccco3)nc3ccccn23)cc1	none
Nc1nc(-c2ccc(Cl)cc2)nn1C(=O)c1ccco1	none
CSc1c[n+]2c(n1C)CCC2	Avidin bead fluor 52
Cc1ccc2nc3c(cc2c1)c(NC(=O)c1ccccn1)nn3CC(C)C	Avidin bead fluor 62
CC1(C)CC(=O)C(Sc2ccccc2[N+](=O)[O-])=C(O)C1	none
Cc1cc(=O)oc2cc(OCc3nnc(-c4ccccc4Br)o3)ccc12	Avidin bead fluor 49
CC(C)NC(=O)CCCc1c[nH]c2ccccc12	Avidin bead fluor 58
COc1ccc(N2CCN(C(=O)c3cccn4c(=O)c5ccccc5nc34)CC2)cc1	none
Cc1cccc(N2CCN(C(=O)CN3C(=O)C4CC=CCC4C3=O)CC2)c1C (centres undefined)	none
O=C(c1ccc(Cn2cc(Br)cn2)o1)N1N=C(C(F)F)CC1(O)C(F)F (centres undefined)	RGS4-Gao reg 150[activator], Avidin bead fluor 66
COCCCNCCCOc1ccc(C)cc1Br	none
N#C/C(=C\c1ccc(N2CCOCC2)o1)C(=O)Nc1ccc(O)cc1	none
Cc1nc2ccc(NC(=O)Cc3ccccc3F)cc2s1	RGS7-Gao reg inconclusive, Avidin bead fluor 53
c1ccc2c(c1)CCCC2NC1=NCCC1 (centres undefined)	GSH fluor 256
CCCn1nc2cc(C(=O)NCCCCc3ccccc3)ccc2c1OCC	Avidin bead fluor 52

Screening data as filed in PubChem.
